From the supplement of paper PMC11402862

Tested on: PPARgamma LBD (GAL4 fusion)
Test: luciferase reporter transactivation, fold of solvent control; higher = stronger receptor activation
Settings: HEK293T, exposure time: 24 h
Description: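 HEK293T cells were transiently transfected with a GAL4-DBD fused to the ligand-binding domain of a human nuclear receptor (PPARα, PPARγ, PPARδ, FXR, LXRα, PXR, RARα or CAR), the GAL4-(UAS)5-TK firefly luciferase reporter and a Renilla luciferase normalisation plasmid. Cells were exposed to compound for 24 h in 0.5% DMSO. Firefly/Renilla luciferase was expressed as fold of the solvent control (=1). Values are the mean of 2-3 biological replicates; receptor agonists were used as positive controls.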

| SMILES | luciferase reporter transactivation (concentration: 1 µM) | luciferase reporter transactivation (concentration: 2.5 µM) | luciferase reporter transactivation (concentration: 5 µM) | luciferase reporter transactivation (concentration: 10 µM) | luciferase reporter transactivation (concentration: 100 µM) | luciferase reporter transactivation (concentration: 25 µM) | luciferase reporter transactivation (concentration: 50 µM) | luciferase reporter transactivation (concentration: 250 µM) | luciferase reporter transactivation (concentration: 500 µM) |
| --- | --- | --- | --- | --- | --- | --- | --- | --- | --- |
| NS(=O)(=O)C(F)(F)C(F)(F)C(F)(F)C(F)(F)C(F)(F)C(F)(F)C(F)(F)C(F)(F)F [perfluorooctane sulfonamide] | 0.722 | 1.1 | 1.08 | 1.01 | 1.18 |  |  |  |  |
| O=C(O)C(F)(F)C(F)(F)F [perfluoropropanoic acid] | 1.14 |  | 1.11 | 1.23 | 1.32 | 1.18 | 1.29 | 1.27 | 1.33 |
